From PubChem BioAssay
Rows were chosen to be rich in hits. Some 1.6% of all compounds tested hit in one or more screens of this group.
GRK2 aptamer HTS: compounds blocking aptamer binding on GRK2 – biochemical, human GRK2, bead flow cytometry, HTS, primary screen; FAM-aptamer displacement from GRK2; inhibition of aptamer binding, % at 10 µM; 330,000 compounds, 0.59% hits;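 active = inhibition of aptamer binding above 40%, roughly 3 SD of noise, on plates passing a quality check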;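 note: median bead fluorescence of bound FAM aptamer so fluorescent compounds give negative values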
Yeast superoxide: reduction of superoxide in aged yeast, primary screen, HTS. S. cerevisiae aged cells, superoxide DHE fluorescence; active compounds read low. superoxide response (% of plate mean), % at 10 µM. 330,000 compounds, 0.18% hits. AID 2690, 2010;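 active = superoxide response under a set limit, about three screen SD below normal, cut at about 65% in these data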;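 note: yeast aged for seven days with compound at 30 °C before DHE staining; 100% = average MFI of all compound-treated wells on the plate with controls excluded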
Efflux pump mplx: inhibitors of Candida efflux pumps in yeast, primary screen, S. cerevisiae, Nile Red, multiplex; S. cerevisiae Candida pump triplex; inhibition, % at 10 µM; 330,000 compounds, 0.44% hits;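 active = plate passing quality check with inhibition over a set limit, or well fluorescence over plate mean plus 4 SD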;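 note: Nile Red retained in pooled yeast measured as flow cytometry median fluorescence; 0% = buffer negative control and 100% = Enniatin B positive control; higher means more Nile Red kept so more efflux inhibition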
ATG4B inh: ATG4B protease inhibitors, primary screen, biochemical, fluorescence, uHTS; ATG4B cleavage of LC3-PLA2, NBD-HPC fluorescence, 1 h; inhibition, % at 8.33 µM; 340,000 compounds, 0.51% hits; AID 504462, 2011; in the data active = inhibition above about 40%
Target sequence (Q9Y4P1 whole entry, looked up): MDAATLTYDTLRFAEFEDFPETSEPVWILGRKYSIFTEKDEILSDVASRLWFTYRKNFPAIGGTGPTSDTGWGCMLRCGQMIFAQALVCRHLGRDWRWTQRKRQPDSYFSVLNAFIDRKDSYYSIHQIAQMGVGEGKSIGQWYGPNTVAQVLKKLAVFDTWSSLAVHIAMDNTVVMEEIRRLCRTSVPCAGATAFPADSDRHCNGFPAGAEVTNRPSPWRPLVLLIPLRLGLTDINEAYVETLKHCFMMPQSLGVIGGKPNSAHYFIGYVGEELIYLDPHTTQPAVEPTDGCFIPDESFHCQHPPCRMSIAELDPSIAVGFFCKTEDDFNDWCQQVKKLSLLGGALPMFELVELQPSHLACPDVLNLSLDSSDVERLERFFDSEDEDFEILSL
CR mimetic CP: superoxide lowering in aged yeast cells, confirmation, cherry picked compounds; shares compounds with Yeast superoxide; superoxide response (% of plate), % at 10 µM; S. cerevisiae aging, superoxide DHE fluorescence; active compounds read low; AID 434994, 2010; 850 compounds, 1% hits;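 active = superoxide signal below 65% of the plate average of sample wells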;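 note: cells aged with compound for 7 days at 30 degrees C before staining; 100% equals mean DHE fluorescence of all compound wells on the plate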
DHE fluor count: DHE quenching or ROS scavenging interference in aged yeast, artefact control for yeast caloric restriction mimetic project, S. cerevisiae BY4741, flow cytometry; shares compounds with Yeast superoxide; DHE fluorescence; active compounds read low; 850 tested, under 10 active; AID 435000, 2010; fluorescence response, % at 10 µM;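 active = fluorescence response below 15%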;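 note: percent of the mean fluorescence averaged over all compound wells on the plate; lower means stronger quenching of DHE signal or ROS scavenging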
Starred values were filed as active, the others as inactive.

For COc1ccccc1C(=O)NC(=O)COC(=O)CNC(=O)c1ccccc1 the results were GRK2 aptamer HTS 3, Yeast superoxide 78, Efflux pump mplx 0 and ATG4B inh 3.
CCN(CC)CCCN(Cc1cc2cc3c(cc2[nH]c1=O)OCO3)C(=S)Nc1ccccc1 was read as GRK2 aptamer HTS 0, Yeast superoxide 113, Efflux pump mplx 0 and ATG4B inh -3.
`NC(=O)CCn1c2ccccc2c2ccccc21` gave GRK2 aptamer HTS 4, Yeast superoxide 102, Efflux pump mplx 0, ATG4B inh 9, CR mimetic CP 98 and DHE fluor count 98.
`Cc1ccc(C(=O)N2CCN(c3ncccn3)CC2)cc1` gave GRK2 aptamer HTS 0, Yeast superoxide 65*, Efflux pump mplx 0, ATG4B inh 0, CR mimetic CP 97 and DHE fluor count 93.
Screening O=C(NCCc1nnc2ccc(NCc3cccnc3)nn12)c1ccccc1F returned GRK2 aptamer HTS 2, Yeast superoxide 102, Efflux pump mplx 0 and ATG4B inh -3.
Screening COCCN(CCOC)S(=O)(=O)c1ccc(C(=O)Nc2nnc(C3CC3)o2)cc1 returned GRK2 aptamer HTS 2, Yeast superoxide 81, Efflux pump mplx 0 and ATG4B inh -11.
For Cc1nc(SCC(=O)NCC2CCCO2)c2c3c(sc2n1)CCCC3 (configuration not stated) the results were GRK2 aptamer HTS 0, Yeast superoxide 83, Efflux pump mplx 0 and ATG4B inh 2.
For O=C(Nc1cccc(S(=O)(=O)NC2=NCCC2)c1)c1ccc(=O)[nH]c1 the results were GRK2 aptamer HTS 11, Yeast superoxide 101, Efflux pump mplx 0 and ATG4B inh -1.
For Cc1ccc(-c2nnc(Nc3ccc4c(c3)OCO4)c3ccccc23)cc1S(=O)(=O)NC(C)C the results were GRK2 aptamer HTS 5, Yeast superoxide 103, Efflux pump mplx 0, ATG4B inh 9, CR mimetic CP 100 and DHE fluor count 92.
Screening COCc1cc(C)nc(SCC(=O)Nc2ccc3c(c2)n(C)c(=O)n3C)c1C#N returned GRK2 aptamer HTS 1, Yeast superoxide 122, Efflux pump mplx 0 and ATG4B inh 0.
CNC(=O)c1ccc(Nc2nnc(-c3ccc(C)c(S(=O)(=O)NCC4CCCO4)c3)c3ccccc23)cc1 (configuration not stated) was read as GRK2 aptamer HTS 2, Yeast superoxide 103, Efflux pump mplx 0, ATG4B inh 5, CR mimetic CP 110 and DHE fluor count 114.
O=C(Nc1ccc2oc(-c3ccc(F)cc3)nc2c1)c1ccccc1F was read as GRK2 aptamer HTS 2, Yeast superoxide 99, Efflux pump mplx 0 and ATG4B inh -10.
`O=C(CSc1ccc2c(c1)OCCO2)Nc1cccnc1` gave GRK2 aptamer HTS 3, Yeast superoxide 91, Efflux pump mplx 0 and ATG4B inh -1.
For O=C(Cn1ccc([N+](=O)[O-])n1)NCc1ccccc1 the results were GRK2 aptamer HTS 0, Yeast superoxide 91, Efflux pump mplx 0 and ATG4B inh -3.
Screening COc1cccc(C(=O)N=c2sc3cc(S(C)(=O)=O)ccc3n2C)c1 returned GRK2 aptamer HTS 0, Yeast superoxide 83, Efflux pump mplx 0 and ATG4B inh -9.
Screening CCOC(=O)N1CCN(Cc2nc(-c3cccc(C)c3)no2)CC1 returned GRK2 aptamer HTS 0, Yeast superoxide 64*, Efflux pump mplx 0, ATG4B inh 3, CR mimetic CP 110 and DHE fluor count 109.
Screening CCC(CC)CN1C(Nc2ccccc2)=NC[C@@H]1C returned GRK2 aptamer HTS 1, Yeast superoxide 107, Efflux pump mplx 0 and ATG4B inh -5.
CCC(=O)c1ccc(N2CCN(C(=O)c3ccccc3)CC2)c(F)c1 was read as GRK2 aptamer HTS 18, Yeast superoxide 85, Efflux pump mplx 0, ATG4B inh 1, CR mimetic CP 106 and DHE fluor count 96.
CCOc1cccc(/C=C/c2ccc3cccc(O)c3n2)c1OC was read as GRK2 aptamer HTS 2, Yeast superoxide 42*, Efflux pump mplx 0, ATG4B inh 1, CR mimetic CP 101 and DHE fluor count 95.
For O=C(CCCCC(=O)NC1CCCC1)NC1CCCC1 the results were GRK2 aptamer HTS 0, Yeast superoxide 108, Efflux pump mplx 0 and ATG4B inh 1.
CCCCC1CCC(C(=O)N(CC(C)C)c2c(N)n(Cc3ccccc3)c(=O)[nH]c2=O)CC1 (configuration not stated) was read as GRK2 aptamer HTS 0, Yeast superoxide 100, Efflux pump mplx 0 and ATG4B inh 5.
Screening COc1cccc(Cn2nnc(C(=O)NCc3ccc4c(c3)OCO4)c2N)c1 returned GRK2 aptamer HTS 1, Yeast superoxide 64*, Efflux pump mplx 0, ATG4B inh -13, CR mimetic CP 102 and DHE fluor count 96.
C=Cc1ccc(Cn2nc(-c3ccccc3)ccc2=O)cc1 was read as GRK2 aptamer HTS 2, Yeast superoxide 117, Efflux pump mplx 0 and ATG4B inh -10.
`COc1ccc(C)cc1NC(=O)CSc1ccc(-c2ccccn2)nn1` gave GRK2 aptamer HTS 0, Yeast superoxide 131, Efflux pump mplx 0, ATG4B inh 2, CR mimetic CP 122 and DHE fluor count 93.
`Cc1cc(C)cc(OCC(=O)N/N=C\c2cn(C)nc2C)c1` gave GRK2 aptamer HTS 4, Yeast superoxide 108, Efflux pump mplx 0 and ATG4B inh -9.
For CCOc1ccc(C(=O)N2CCN(c3ccccc3)CC2)cc1 the results were GRK2 aptamer HTS 5, Yeast superoxide 97, Efflux pump mplx 0, ATG4B inh -1, CR mimetic CP 96 and DHE fluor count 95.
Screening C[C@H]1CN([C@@H](C)CO)C(=O)c2cccc(NC(=O)Nc3ccc(C(F)(F)F)cc3)c2O[C@@H]1CN(C)S(=O)(=O)c1ccccc1 returned GRK2 aptamer HTS 0, Yeast superoxide 111 and Efflux pump mplx 1.
Screening CS(=O)(=O)N(CC(N)=O)c1cccc(Br)c1 returned GRK2 aptamer HTS 1, Yeast superoxide 112, Efflux pump mplx 0 and ATG4B inh 5.
`O=C(O)c1c(C(=O)O)c(-c2ccc(Br)cc2)n2c1CSC2` gave GRK2 aptamer HTS 2, Yeast superoxide 111, Efflux pump mplx 0 and ATG4B inh -1.
Screening Cc1ccc(-c2nnc(Nc3ccccc3)c3ccccc23)cc1S(=O)(=O)NCC1CCCO1 (configuration not stated) returned GRK2 aptamer HTS 0, Yeast superoxide 85, Efflux pump mplx 0, ATG4B inh -4, CR mimetic CP 98 and DHE fluor count 102.
Screening CC(C)(C)n1nc(-c2ccc(F)cc2)c2c(N)ncnc21 returned GRK2 aptamer HTS 1, Yeast superoxide 32*, Efflux pump mplx 0, ATG4B inh -3, CR mimetic CP 72 and DHE fluor count 93.
